Measurements from PubChem BioAssay AID1159580 (chemical genetic matrix, 2015).
The whole screen tested about 5,500 compounds, of which about 2,000 (36%) were called active. Another 18% or so got no clear call; they are omitted. Cut-off read from the data, not from the text of the source: active = normalized growth mostly below about 0.91 (no sharp cut-off); inconclusive = no clear call, values can overlap the other calls; inactive = mostly above about 0.92. The list shows a part of the results.

Assay: chemical genetic growth profiling, strain panel (AID 1159580);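 note: tested at 20 µM; growth read once vehicle control cultures reached saturation at 30 °C; 1 = growth at the plate median or of vehicle wells; lower values mean less growth of the strain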
Conditions: growth OD

Measured: normalized growth

Cc1ccnc(NS(=O)(=O)c2ccc(N)cc2)n1
inactive: S. cerevisiae deletion strains, locus YJR075W, strain HOC1, active compounds read low 1.02 | S. cerevisiae deletion strains, locus YKL009W, strain mrt4, active compounds read low 1.01 | S. cerevisiae deletion strains, locus YKL068W, active compounds read low 1 | S. cerevisiae deletion strains, locus YKL085W, strain MDH1 (second series), active compounds read low 1.01 | S. cerevisiae deletion strains, locus YKL085W, strain MDH1, active compounds read low 1.01 | S. cerevisiae deletion strains, locus YKL160W, strain elf1, active compounds read low 1.01 | S. cerevisiae deletion strains, locus YKL190W, strain CNB1, active compounds read low 0.985 | S. cerevisiae deletion strains, locus YKR001C, strain vps1, active compounds read low 1.02 | S. cerevisiae deletion strains, locus YKR026C, strain gcn3, active compounds read low 1.01 | S. cerevisiae deletion strains, locus YKR091W, strain srl3, active compounds read low 0.998 | S. cerevisiae deletion strains, locus YLL001W, strain dnm1, active compounds read low 1.01 | S. cerevisiae deletion strains, locus YLL026W, active compounds read low 1 | S. cerevisiae deletion strains, locus YLL041C, strain sdh2, active compounds read low 1 | S. cerevisiae deletion strains, locus YLR027C, strain aat2, active compounds read low 1 | S. cerevisiae deletion strains, locus YLR039C, strain RIC1, active compounds read low 1.04 | S. cerevisiae deletion strains, locus YLR058C, strain SHM2, active compounds read low 1.02 | S. cerevisiae deletion strains, locus YLR102C, strain apc9, active compounds read low 1.01 | S. cerevisiae deletion strains, locus YLR113W, strain HOG1, active compounds read low 0.984 | S. cerevisiae deletion strains, locus YLR221C, strain rsa3, active compounds read low 0.98 | S. cerevisiae deletion strains, locus YLR258W, strain gsy2, active compounds read low 0.975 | S. cerevisiae deletion strains, locus YLR262C, strain YPT6 (second series), active compounds read low 1.04 | S. cerevisiae deletion strains, locus YLR262C, strain YPT6, active compounds read low 1.05 | S. cerevisiae deletion strains, locus YLR268W, strain sec22, active compounds read low 1.03 | S. cerevisiae deletion strains, locus YLR320W, strain mms22, active compounds read low 0.961 | S. cerevisiae deletion strains, locus YLR330W, strain CHS5, active compounds read low 1.01 | S. cerevisiae deletion strains, locus YLR342W, strain FKS1 (second series), active compounds read low 1 | S. cerevisiae deletion strains, locus YLR342W, strain FKS1, active compounds read low 1.01 | S. cerevisiae deletion strains, locus YLR357W, strain rsc2, active compounds read low 1.04 | S. cerevisiae deletion strains, locus YLR370C, strain arc18, active compounds read low 1 | S. cerevisiae deletion strains, locus YLR371W, strain rom2, active compounds read low 1.01 | S. cerevisiae deletion strains, locus YLR384C, strain iki3, active compounds read low 1.01 | S. cerevisiae deletion strains, locus YLR418C, strain cdc73, active compounds read low 1.07 | S. cerevisiae deletion strains, locus YML016C, strain PPZ1, active compounds read low 1.01 | S. cerevisiae deletion strains, locus YML032C, strain rad52, active compounds read low 1.01 | S. cerevisiae deletion strains, locus YML120C, strain ndi1, active compounds read low 1.02 | S. cerevisiae deletion strains, locus YML124C, strain tub3, active compounds read low 1.01 | S. cerevisiae deletion strains, locus YMR058W, strain fet3, active compounds read low 1 | S. cerevisiae deletion strains, locus YMR078C, strain ctf18, active compounds read low 1.01 | S. cerevisiae deletion strains, locus YMR125W, strain sto1, active compounds read low 0.995 | S. cerevisiae deletion strains, locus YMR129W, active compounds read low 0.998 | S. cerevisiae deletion strains, locus YMR205C, strain PFK2, active compounds read low 1.01 | S. cerevisiae deletion strains, locus YMR223W, strain ubp8, active compounds read low 1 | S. cerevisiae deletion strains, locus YMR231W, strain pep5, active compounds read low 1 | S. cerevisiae deletion strains, locus YMR263W, strain SAP30, active compounds read low 0.996 | S. cerevisiae deletion strains, locus YMR307W, strain GAS1, active compounds read low 1.01 | S. cerevisiae deletion strains, locus YNL067W, strain RPL9B, active compounds read low 1.02 | S. cerevisiae deletion strains, locus YNL071W, strain lat1, active compounds read low 0.987 | S. cerevisiae deletion strains, locus YNL128W, strain TEP1, active compounds read low 1.02 | S. cerevisiae deletion strains, locus YNL153C, strain GIM3, active compounds read low 1.01 | S. cerevisiae deletion strains, locus YNL183C, strain NPR1, active compounds read low 0.972 | S. cerevisiae deletion strains, locus YNL209W, strain ssb2, active compounds read low 0.982 | S. cerevisiae deletion strains, locus YNL233W, strain BNI4, active compounds read low 1.01 | S. cerevisiae deletion strains, locus YNL248C, strain rpa49, active compounds read low 1.01 | S. cerevisiae deletion strains, locus YNL250W, strain rad50, active compounds read low 1.03 | S. cerevisiae deletion strains, locus YNL271C, strain bni1, active compounds read low 1.02 | S. cerevisiae deletion strains, locus YNL298W, strain CLA4, active compounds read low 1.02 | S. cerevisiae deletion strains, locus YNL307C, strain MCK1, active compounds read low 1.02 | S. cerevisiae deletion strains, locus YNL322C, strain KRE1 (second series), active compounds read low 0.998 | S. cerevisiae deletion strains, locus YNL322C, strain KRE1, active compounds read low 1 | S. cerevisiae deletion strains, locus YNR049C, strain mso1, active compounds read low 1.01 | S. cerevisiae deletion strains, locus YNR052C, strain pop2, active compounds read low 1.03 | S. cerevisiae deletion strains, locus YOL006C, strain TOP1, active compounds read low 1.03 | S. cerevisiae deletion strains, locus YOL012C, strain htz1 1.03 | S. cerevisiae deletion strains, locus YOL147C, strain pex11, active compounds read low 1.02 | S. cerevisiae deletion strains, locus YOR001W, strain rrp6, active compounds read low 1.01 | S. cerevisiae deletion strains, locus YOR061W, strain CKA2, active compounds read low 1.01 | S. cerevisiae deletion strains, locus YOR069W, strain VPS5, active compounds read low 1.01 | S. cerevisiae deletion strains, locus YOR070C, strain gyp1, active compounds read low 0.989 | S. cerevisiae deletion strains, locus YOR080W, strain dia2, active compounds read low 1.01 | S. cerevisiae deletion strains, locus YOR083W, strain WHI5, active compounds read low 0.979 | S. cerevisiae deletion strains, locus YOR106W, strain vam3, active compounds read low 0.975 | S. cerevisiae deletion strains, locus YOR136W, strain idh2, active compounds read low 1.01 | S. cerevisiae deletion strains, locus YOR144C, strain elg1, active compounds read low 1.02 | S. cerevisiae deletion strains, locus YOR184W, strain ser1, active compounds read low 1.03 | S. cerevisiae deletion strains, locus YOR231W, strain MKK1, active compounds read low 0.98 | S. cerevisiae deletion strains, locus YOR265W, strain rbl2, active compounds read low 1.01 | S. cerevisiae deletion strains, locus YOR270C, strain vph1, active compounds read low 1.04 | S. cerevisiae deletion strains, locus YOR290C, strain snf2, active compounds read low 0.964 | S. cerevisiae deletion strains, locus YOR316C, strain cot1, active compounds read low 1.01 | S. cerevisiae deletion strains, locus YPL051W, strain arl3, active compounds read low 1.01 | S. cerevisiae deletion strains, locus YPL055C, strain LGE1, active compounds read low 0.988 | S. cerevisiae deletion strains, locus YPL078C, strain atp4, active compounds read low 1.03 | S. cerevisiae deletion strains, locus YPL106C, strain sse1, active compounds read low 0.968 | S. cerevisiae deletion strains, locus YPL240C, strain hsp82, active compounds read low 0.989 | S. cerevisiae deletion strains, locus YPL241C, strain CIN2, active compounds read low 1.01 | S. cerevisiae deletion strains, locus YPL256C, strain CLN2, active compounds read low 0.965 | S. cerevisiae deletion strains, locus YPR119W, strain clb2, active compounds read low 1.01 | S. cerevisiae deletion strains, locus YPR141C, strain kar3, active compounds read low 1.03 | S. cerevisiae deletion strains, locus YPR163C, strain tif3, active compounds read low 1.03 | S. cerevisiae deletion strains, locus YPR167C, strain met16, active compounds read low 1 | S. cerevisiae deletion strains, strain wtn01, active compounds read low 1.02 | S. cerevisiae strains, strain wild type, active compounds read low 0.999
